# According to PubChem BioAssay (NCATS):
# Results filed as inconclusive are left out. A call without a number means that no potency is given here. Calls of active or inactive are those of the source. Calls come from the whole dose curve; as a rule, active = well fitted curve in the direction sought with a large enough effect; inconclusive = small, poorly fitted or top-dose-only effect, or another doubt; inactive = no such curve, though single readings can be large; an effect the other way counts as inactive or inconclusive. Square brackets hold non-standard residues; d marks the D form. Peptide text beside a SMILES is read from it. ξ: configuration not given here. ξL = CC(C)CC(N)C(=O)O
# Key:
# [1] = OV-KATE Cancer Cell Toxicity qHTS against the NCATS CANVASS Library (AID 1347345); note: potency is the fitted concentration of half-maximal effect
# Outline: (§1)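 Following a 4 h pre-incubation of 1000 seeded cells, compounds were pinned in an 11-pnt dilution series and left for 72 h; viability then came from CellTiter-Glo.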
# [2] = HPAF-II Cancer Cell Toxicity qHTS against the NCATS CANVASS Library (AID 1347346); note: series mostly up to about 38 µM; nearly all actives have a fitted effect of over 55% in size
# Outline: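 Cytotoxicity in HPAF-II pancreatic cancer cells: 72 h treatment across 11 concentrations, ATP-based CellTiter-Glo luminescence endpoint.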
# [3] = UWB1.289 Cancer Cell Toxicity qHTS against the NCATS CANVASS Library (AID 1347347); note: nearly all actives have a fitted effect of over 60% in size; note: potency is the fitted concentration of half-maximal effect
# Outline: as §1
# [4] = Panc-1005 Cancer Cell Toxicity qHTS against the NCATS CANVASS Library (AID 1347349); note: series mostly up to about 38 µM; nearly all actives have a fitted effect of over 60% in size
# Outline: as §1
# [5] = SW1088 Cancer Cell Toxicity qHTS against the NCATS CANVASS Library (AID 1347350); note: nearly all actives have a fitted effect of over 75% in size; note: potency is the fitted concentration of half-maximal effect
# Outline: as §1
# [6] = A2780 Cisplatin Sensitive Ovarian Cancer Cell Toxicity qHTS against the NCATS CANVASS Library (AID 1347353); note: nearly all actives have a fitted effect of over 60% in size; note: potency is the fitted concentration of half-maximal effect
# Outline: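 Seventy-two-hour exposure of cisplatin-sensitive A2780 ovarian cells to an 11-concentration qHTS series; cytotoxicity is inferred from loss of ATPLite luminescence. Bortezomib titration served as positive control.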
# [7] = HEK293 24hr Apoptosis Induction qHTS against the NCATS CANVASS Library (AID 1347359)
# Outline: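 HEK293 cells (500/well, DMEM + 10% FBS) were exposed to compounds in an 11-point series for 24 hours at 37 degrees C, then caspase-3/7 activity was read by Caspase-Glo DEVD luciferase luminescence after 15 min.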
# [8] = target: Luciferin 4-monooxygenase (Photinus pyralis) (UniProt P08659); assay: Firefly luciferase counterscreen qHTS: Assay Interference Panel against the NCATS CANVASS Library (AID 1347363); note: series mostly up to about 57 µM
# Sequence of Luciferin 4-monooxygenase (Photinus pyralis) (P08659 whole entry, looked up): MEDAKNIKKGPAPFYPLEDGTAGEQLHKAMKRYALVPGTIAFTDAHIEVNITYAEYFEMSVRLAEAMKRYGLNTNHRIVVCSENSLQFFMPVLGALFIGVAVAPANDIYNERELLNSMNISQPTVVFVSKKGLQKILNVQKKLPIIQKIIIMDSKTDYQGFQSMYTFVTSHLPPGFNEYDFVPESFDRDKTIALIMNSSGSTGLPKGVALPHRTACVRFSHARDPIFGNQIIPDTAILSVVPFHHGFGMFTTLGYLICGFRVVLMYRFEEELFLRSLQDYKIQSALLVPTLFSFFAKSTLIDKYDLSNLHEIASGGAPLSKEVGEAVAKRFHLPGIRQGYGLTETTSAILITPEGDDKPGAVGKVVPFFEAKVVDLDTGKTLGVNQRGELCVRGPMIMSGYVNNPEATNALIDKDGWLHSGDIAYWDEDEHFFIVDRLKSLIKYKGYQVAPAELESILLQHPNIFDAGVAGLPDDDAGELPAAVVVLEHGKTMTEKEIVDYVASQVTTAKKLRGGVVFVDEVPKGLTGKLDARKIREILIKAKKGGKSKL
# Outline: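 Purified P. pyralis luciferase was added to compounds (11-point series) preincubated 15 min at room temperature with substrate containing 0.013 mM D-luciferin and 0.013 mM ATP; luminescence was read after 5 min.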
# [9] = DH5-alpha competent E. coli microbial cell viability qHTS against the NCATS CANVASS Library (AID 1347377); conditions: outcome: dose series up to 46.1 µM unless noted
# Outline: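 Cell viability of competent DH5-alpha E. coli is scored from ATP content by luminescence. Cells sit overnight at 37C with compound across an 11-point concentration series.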
# [10] = qHTS for activators of Nrf2/ARE signaling pathway screened against the NCATS CANVASS Library (AID 1347391); note: nearly all actives have a fitted effect of over 60% in size
# Outline: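 Cells carrying an ARE-driven beta-lactamase reporter (HepG2 background) are dosed for 16 h, then stained with CCF4. Cell viability in the same wells is measured by CellTiter-Glo luminescence.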
# [11] = qHTS for inhibitors of ER calcium dysfunction: SERCaMP assay screened against the NCATS CANVASS Library (AID 1347393);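 note: series mostly up to about 77 µM; lower secreted reporter signal means inhibitor of ER calcium depletion; nearly all actives have a fitted effect of over 40% in size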
# Outline: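 qHTS in SH-SY5Y reporter cells: 16 h compound pretreatment, 4 h thapsigargin, then secreted Gaussia luciferase measured by luminescence.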
# [12] = OV-SAHO Cancer Cell Toxicity qHTS against the NCATS CANVASS Library (AID 1347348); note: nearly all actives have a fitted effect of over 55% in size; note: potency is the fitted concentration of half-maximal effect
# Outline: as §1
# [13] = U-118MG Cancer Cell Toxicity qHTS against the NCATS CANVASS Library (AID 1347351); note: series mostly up to about 38 µM
# Outline: as §1
# [14] = test system: NAD(P)H diaphorase (Clostridium kluyveri); assay: Diaphorse counterscreen qHTS: Assay Interference Panel against the NCATS CANVASS Library (AID 1347362)
# Outline: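 Clostridium kluyveri diaphorase in PBS with 0.01% Tween-20 was preincubated 15 min at room temperature in the dark with compounds (11-point series). Resorufin fluorescence (ex 525/20, em 598/25) was read 5 min after adding resazurin/NADH.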
# [15] = KB-8-5-11 Cancer Cell Toxicity qHTS against the NCATS CANVASS Library (AID 1347364); note: nearly all actives have a fitted effect of over 75% in size
# Outline: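 Natural products were titrated in 11 points onto KB-8-5-11 cells, 500 per well, and cytotoxicity was scored from CellTiter-Glo luminescence after 72 hr culture.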
# [16] = qHTS for Hypoxia signaling pathway (HIF-1) antagonists against the NCATS CANVASS Library (AID 1347374)
# Outline: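 HRE-bla ME-180 cells (2,000/well, 0.5% dialyzed FBS) were pre-incubated 5 h, then given an 11-point compound series plus CoCl2 (60 uM solution as added) for 17 h at 37C. CCF4 β-lactamase read (ex 405, em 460/530 nm) after 2 h at RT.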
# [17] = Cytotoxicity qHTS for assessment of Hepg2 cells membrane integrity screened against the NCATS CANVASS Library (AID 1347387)
# Outline: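 Fluorescence proportional to lysed-cell number, from LDH leaking out of HepG2 cells exposed 5 hr at 37C to 0.59 nM - 46 uM compound (11-point qHTS), is measured after 10 min with CytoTox-ONE.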
# [18] = qHTS for activators of dead-cell proteases activity screened against the NCATS CANVASS Library (AID 1347392);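 note: luminescence from protease leaking out of membrane-damaged cells cleaving impermeant substrate; rising signal means more cytotoxicity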
# Outline: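 HepG2 cells (2000/well) attached 18 h at 37C, then exposed 5 h to compounds (11-point qHTS). Dead-cell protease activity read as luminescence from cell-impermeant AAF-aminoluciferin substrate after 15 min at room temperature.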
# [19] = target: Nuclear receptor subfamily 1 group I member 3 (Homo sapiens) (UniProt Q14994); assay: qHTS for Constitutive Androstane Receptor (CAR) Antagonist screened against the NCATS CANVASS Library (AID 1347372);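 note: cells stimulated with 50 nM CITCO agonist so inhibition reflects antagonism; series mostly up to about 46 µM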
# Sequence of Nuclear receptor subfamily 1 group I member 3 (Homo sapiens) (Q14994 whole entry, looked up): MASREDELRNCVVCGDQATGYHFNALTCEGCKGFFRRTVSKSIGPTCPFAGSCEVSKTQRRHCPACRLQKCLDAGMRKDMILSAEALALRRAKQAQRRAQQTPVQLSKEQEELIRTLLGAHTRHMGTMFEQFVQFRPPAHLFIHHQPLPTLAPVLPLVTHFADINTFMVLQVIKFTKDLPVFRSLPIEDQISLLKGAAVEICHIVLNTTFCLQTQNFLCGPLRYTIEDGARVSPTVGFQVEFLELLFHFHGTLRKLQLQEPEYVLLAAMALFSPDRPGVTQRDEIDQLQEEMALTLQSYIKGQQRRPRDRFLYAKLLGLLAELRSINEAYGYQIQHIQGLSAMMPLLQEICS
# Outline: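 HepG2 cells stably carrying hCAR and a CYP2B6-2.2kb luciferase reporter were exposed to compounds plus 50 nM CITCO for 24hr at 37C. CAR activity was read by ONE-Glo luminescence, with viability measured first by CellTiter-Fluor.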
# [20] = qHTS for Hypoxia signaling pathway (HIF-1) agonists against the NCATS CANVASS Library (AID 1347375)
# Outline: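 Inducers of HIF-1 signaling were detected in ME-180 cells bearing an HRE-driven beta-lactamase reporter after 17 h compound exposure. Activity came from CCF4-AM FRET emission ratio (460/530 nm) in qHTS format.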
Compound,Potency [1],Potency [2],Potency [3],Potency [4],Potency [5],Potency [6],Potency [7],Potency [8],outcome [9],Potency [10],Potency [11],Potency [12],Potency [13],Potency [14],Potency [15],Potency [16],outcome [17],Potency [18],Potency [19],outcome [20]
CC[C@@H](C)[C@H]1NC(=O)C(CC(C)C)NC(=O)[C@@H](CC(C)C)NC(=O)[C@H](Cc2c[nH]c3ccccc23)NC(=O)CNC(=O)[C@@H](CC(N)=O)NC1=O (stereo partly drawn) (cyclo(GW[dL][ξL][dI][dN])),inactive,inactive,inactive,inactive,11.9 µM (active),inactive,inactive,inactive,inactive,inactive,inactive,,,,,,,,,
O=c1cc(-c2ccc(O)cc2)oc2cc(O)c([C@@H]3OC(CO)[C@H](O)[C@@H](O)[C@H]3O)c(O)c12 (stereo not given in full),inactive,inactive,inactive,inactive,inactive,inactive,,inactive,inactive,inactive,inactive,inactive,inactive,inactive,inactive,inactive,inactive,inactive,,
CC(=O)N[C@H](C)c1nc(/C=C/C=C/C(=O)CC2CC(=O)CC[C@]2(C)O)cs1 (stereo not given in full),inactive,inactive,inactive,inactive,inactive,,,inactive,inactive,inactive,inactive,inactive,inactive,,inactive,inactive,inactive,inactive,inactive,inactive
C=C1CCC2C(C)(C(=O)O)CCC(CC/C(C)=C/C(=O)NC(CCC(N)=O)C(=O)O)[C@@]2(C)C1 (stereo not given in full),inactive,inactive,inactive,inactive,inactive,inactive,inactive,inactive,inactive,inactive,inactive,inactive,inactive,inactive,inactive,inactive,,inactive,,inactive
C=C1C[C@H]2O[C@@H]3[C@@H]4[C@H](CC[C@@](C)(O)[C@@H]42)[C@H](C)COC3(C)[C@@H](OC(=O)CCCCCCC)CC1=O (stereo not given in full),21.1 µM (active),,18.8 µM (active),,8.41 µM (active),13.2 µM (active),inactive,inactive,inactive,inactive,,18.8 µM (active),,,,,inactive,inactive,inactive,
